# Columns and labels:
# Test in all cases: yeast three-hybrid, YBZ-1, SC-Leu-His + 0.5 mM 3-AT, 4 days
# Settings in all cases: tags: N-Gal4 AD-HA kept; label: inside an RPR1-promoter hybrid RNA with tandem MS2 sites; ssRNA
# PUM1 PUF domain R4-DYI = PUM1 PUF domain R4-DYI (Homo sapiens, UniProt Q14671 828-1176, N971D;H972Y;Q975I)
# Method in brief: (§1)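 Matching RNA elements and Pumilio-1 PUF domain libraries, randomized at the three base-contacting residues of every repeat, were co-expressed from a centromeric plasmid in strain YBZ-1 (LexA–MS2 coat fusion, HIS3 reporter). The repeat regions were PCR-amplified and Illumina-sequenced from cells grown four days on SC-Leu (input) or SC-Leu-His + 0.5 mM 3-AT (selection). The interaction score is the log change in variant frequency from input to selection. It is computed in log2, with a pseudocount of 1 for absent variants.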
# PUM1 PUF domain R4-NNG = PUM1 PUF domain R4-NNG (Homo sapiens, UniProt Q14671 828-1176, H972N;Q975G)
# Chain of PUM1 PUF domain R4-NNG (Q14671 828-1176 H972N/Q975G): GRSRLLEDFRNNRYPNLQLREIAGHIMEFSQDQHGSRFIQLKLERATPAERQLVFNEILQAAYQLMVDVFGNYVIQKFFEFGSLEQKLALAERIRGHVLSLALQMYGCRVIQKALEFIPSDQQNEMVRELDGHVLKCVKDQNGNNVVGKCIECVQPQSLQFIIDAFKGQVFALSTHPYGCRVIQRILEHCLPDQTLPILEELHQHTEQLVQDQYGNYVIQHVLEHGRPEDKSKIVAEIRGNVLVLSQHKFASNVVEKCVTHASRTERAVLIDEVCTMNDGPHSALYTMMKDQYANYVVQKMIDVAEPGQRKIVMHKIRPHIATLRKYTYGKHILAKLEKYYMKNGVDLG
# Method in brief: as §1
# PUM1 PUF domain R4-YHA = PUM1 PUF domain R4-YHA (Homo sapiens, UniProt Q14671 828-1176, N971Y;Q975A)
# Chain of PUM1 PUF domain R4-YHA (Q14671 828-1176 N971Y/Q975A): as the sequence (Q14671 828-1176 H972N/Q975G) above, with N144Y, N145H, G148A counted along it
# Method in brief: as §1
# PUM1 PUF domain R7-QPR = PUM1 PUF domain R7-QPR (Homo sapiens, UniProt Q14671 828-1176, S1079Q;N1080P;E1083R)
# Chain of PUM1 PUF domain R7-QPR (Q14671 828-1176 S1079Q/N1080P/E1083R): as the sequence (Q14671 828-1176 H972N/Q975G) above, with N145H, G148Q, S252Q, N253P, E256R counted along it
# Method in brief: as §1
# PUM1 PUF domain R4-PFT = PUM1 PUF domain R4-PFT (Homo sapiens, UniProt Q14671 828-1176, N971P;H972F;Q975T)
# Chain of PUM1 PUF domain R4-PFT (Q14671 828-1176 N971P/H972F/Q975T): as the sequence (Q14671 828-1176 H972N/Q975G) above, with N144P, N145F, G148T counted along it
# Method in brief: as §1
# PUM1 PUF domain R5-LYA = PUM1 PUF domain R5-LYA (Homo sapiens, UniProt Q14671 828-1176, C1007L;R1008Y;Q1011A)
# Chain of PUM1 PUF domain R5-LYA (Q14671 828-1176 C1007L/R1008Y/Q1011A): as the sequence (Q14671 828-1176 H972N/Q975G) above, with N145H, G148Q, C180L, R181Y, Q184A counted along it
# Method in brief: as §1
# PUM1 PUF domain R5-QRL = PUM1 PUF domain R5-QRL (Homo sapiens, UniProt Q14671 828-1176, C1007Q;Q1011L)
# Chain of PUM1 PUF domain R5-QRL (Q14671 828-1176 C1007Q/Q1011L): as the sequence (Q14671 828-1176 H972N/Q975G) above, with N145H, G148Q, C180Q, Q184L counted along it
# Method in brief: as §1
# PUM1 PUF domain R3-QRA = PUM1 PUF domain R3-QRA (Homo sapiens, UniProt Q14671 828-1176, C935Q;Q939A)
# Chain of PUM1 PUF domain R3-QRA (Q14671 828-1176 C935Q/Q939A): as the sequence (Q14671 828-1176 H972N/Q975G) above, with C108Q, Q112A, N145H, G148Q counted along it
# Method in brief: as §1
# PUM1 PUF domain R3-QRV = PUM1 PUF domain R3-QRV (Homo sapiens, UniProt Q14671 828-1176, C935Q;Q939V)
# Chain of PUM1 PUF domain R3-QRV (Q14671 828-1176 C935Q/Q939V): as the sequence (Q14671 828-1176 H972N/Q975G) above, with C108Q, Q112V, N145H, G148Q counted along it
# Method in brief: as §1
# PUM1 PUF domain R3-LHH = PUM1 PUF domain R3-LHH (Homo sapiens, UniProt Q14671 828-1176, C935L;R936H;Q939H)
# Chain of PUM1 PUF domain R3-LHH (Q14671 828-1176 C935L/R936H/Q939H): as the sequence (Q14671 828-1176 H972N/Q975G) above, with C108L, R109H, Q112H, N145H, G148Q counted along it
# Method in brief: as §1
# Chain of PUM1 PUF domain R4-DYI (Q14671 828-1176 N971D/H972Y/Q975I): as the sequence (Q14671 828-1176 H972N/Q975G) above, with N144D, N145Y, G148I counted along it
sequence,measurement,setting,value
GGCUAGAACUAGUGGAUCCCCCGGCGCCCGGCGGCUCGAGCCCGGGUAAGUGUAUAUAGUCUGCAUGCCGCCGGGCGCCAUGCCUGCAGGUCGACUCUAGAAAACAUG,binding signal,PUM1 PUF domain R4-DYI,6.31 log2 enrichment (interaction score)
same,binding signal,PUM1 PUF domain R4-NNG,4.95 log2 enrichment (interaction score)
same,binding signal,PUM1 PUF domain R4-YHA,3.12 log2 enrichment (interaction score)
GGCUAGAACUAGUGGAUCCCCCGGCGCCCGGCGGCUCGAGCCCGGGUAAGUUUAAAUAGUCUGCAUGCCGCCGGGCGCCAUGCCUGCAGGUCGACUCUAGAAAACAUG,binding signal,PUM1 PUF domain R7-QPR,5.06 log2 enrichment (interaction score)
GGCUAGAACUAGUGGAUCCCCCGGCGCCCGGCGGCUCGAGCCCGGGUAAGUGUAAAUAGUCUGCAUGCCGCCGGGCGCCAUGCCUGCAGGUCGACUCUAGAAAACAUG,binding signal,PUM1 PUF domain R4-PFT,5.31 log2 enrichment (interaction score)
same,binding signal,PUM1 PUF domain R5-LYA,3.54 log2 enrichment (interaction score)
same,binding signal,PUM1 PUF domain R5-QRL,3.37 log2 enrichment (interaction score)
GGCUAGAACUAGUGGAUCCCCCGGCGCCCGGCGGCUCGAGCCCGGGUAAGUGUAAUUAGUCUGCAUGCCGCCGGGCGCCAUGCCUGCAGGUCGACUCUAGAAAACAUG,binding signal,PUM1 PUF domain R3-QRA,2.85 log2 enrichment (interaction score)
same,binding signal,PUM1 PUF domain R3-QRV,2.73 log2 enrichment (interaction score)
GGCUAGAACUAGUGGAUCCCCCGGCGCCCGGCGGCUCGAGCCCGGGUAAGUGUGAAUAGUCUGCAUGCCGCCGGGCGCCAUGCCUGCAGGUCGACUCUAGAAAACAUG,binding signal,PUM1 PUF domain R5-QRL,3.22 log2 enrichment (interaction score)
GGCUAGAACUAGUGGAUCCCCCGGCGCCCGGCGGCUCGAGCCCGGGUAAGUGUUAAUAGUCUGCAUGCCGCCGGGCGCCAUGCCUGCAGGUCGACUCUAGAAAACAUG,binding signal,PUM1 PUF domain R5-LYA,3.15 log2 enrichment (interaction score)
GGCUAGAACUAGUGGAUCCCCCGGCGCCCGGCGGCUCGAGCCCGGGUAAGUCUAAAUAGUCUGCAUGCCGCCGGGCGCCAUGCCUGCAGGUCGACUCUAGAAAACAUG,binding signal,PUM1 PUF domain R7-QPR,1.84 log2 enrichment (interaction score)
GGCUAGAACUAGUGGAUCCCCCGGCGCCCGGCGGCUCGAGCCCGGGUAAGUGUACAUAGUCUGCAUGCCGCCGGGCGCCAUGCCUGCAGGUCGACUCUAGAAAACAUG,binding signal,PUM1 PUF domain R4-NNG,1.82 log2 enrichment (interaction score)
GGCUAGAACUAGUGGAUCCCCCGGCGCCCGGCGGCUCGAGCCCGGGUAAGUGUAAGUAGUCUGCAUGCCGCCGGGCGCCAUGCCUGCAGGUCGACUCUAGAAAACAUG,binding signal,PUM1 PUF domain R3-LHH,5.47 log2 enrichment (interaction score)
same,binding signal,PUM1 PUF domain R3-QRA,3.67 log2 enrichment (interaction score)
same,binding signal,PUM1 PUF domain R3-QRV,3.59 log2 enrichment (interaction score)

# — paper PMC8384837, “Expanding the binding specificity for RNA recognition by a PUF domain”
